The source made the active and inactive calls. The calls were made as follows: active = hit-call score of the fitted dose curve at least 0.9, where 1 is the maximum; inactive = score below 0.9.
Legend:
Settings in all cases: mRNA level, 48 h; actives raise or lower the signal
[1] = read-out: Bcl-2 (BID) gene, BID (gene 637); experiment: LTEA_HepaRG_BID: Life Technologies and Expression Analysis (LTEA) Assay for Bcl-2 (BID) gene using HepaRG (AID 2283476)
Method in brief: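 Gene expression by qRT-PCR in HepaRG cells after 48 h exposure, duplicate wells, eight half-log concentrations topping at 100 uM in 0.5% DMSO. Normalized to ACTB, GAPDH, POLR2A; bidirectional fitting relative to DMSO.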

Caspase-3 (Homo sapiens) = Caspase-3 (Homo sapiens) (UniProt P42574); experiment: LTEA_HepaRG_CASP3: Life Technologies and Expression Analysis (LTEA) Assay for cysteine-aspartic acid protease (CASP3) using HepaRG (AID 2283477)
Method in brief: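 Read-out is CASP3 mRNA level by TaqMan qRT-PCR in human HepaRG cells after 48 h chemical exposure. Eight half-log concentrations topping at 100 uM were tested in 0.5% DMSO; gain or loss was fitted relative to DMSO.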

[2] = read-out: Cytochrome P450 (CYP24A1), CYP24A1 (gene 1591); experiment: LTEA_HepaRG_CYP24A1: Life Technologies and Expression Analysis (LTEA) Assay for Cytochrome P450 (CYP24A1) using HepaRG (AID 2283478)
Method in brief: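 HepaRG, 48 h chemical exposure, 8-pt half-log CRC from 100 uM, 0.5% DMSO vehicle, duplicates. Endpoint: CYP24A1 mRNA by Fluidigm TaqMan qRT-PCR, normalized ACTB/GAPDH/POLR2A; gain/loss fit vs DMSO.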

[3] = read-out: Cytochrome P450 (CYP1A2), CYP1A2 (gene 1544); experiment: LTEA_HepaRG_CYP1A2: Life Technologies and Expression Analysis (LTEA) Assay for Cytochrome P450 (CYP1A2) using HepaRG (AID 2283479)
Method in brief: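 CYP1A2 transcript induction or loss, quantified by Fluidigm qRT-PCR against three housekeeping genes, was fitted bidirectionally against 0.5% DMSO controls. Human HepaRG cells received eight half-log concentrations from 100 uM over 48 h.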

[4] = read-out: Cytochrome P450 (CYP2B6), CYP2B6 (gene 1555); experiment: LTEA_HepaRG_CYP2B6: Life Technologies and Expression Analysis (LTEA) Assay for Cytochrome P450 (CYP2B6) using HepaRG (AID 2283481)
Method in brief: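 HepaRG cells plated 48 h, switched to serum-free induction medium, then dosed 48 h (8 points, half-log from 100 uM, 0.5% DMSO). RNA isolated; CYP2B6 expression measured by qRT-PCR; gain or loss fitted relative to DMSO.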

[5] = read-out: Cytochrome P450 2C19 (Homo sapiens) (UniProt P33261); experiment: LTEA_HepaRG_CYP2C19: Life Technologies and Expression Analysis (LTEA) Assay for CYP2C19 using HepaRG (AID 2283482)
Method in brief: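 Transcript levels of CYP2C19 were quantified by qRT-PCR after HepaRG cells were treated for 48 hours with test chemicals up to 100 uM (eight half-log concentrations, 0.5% DMSO vehicle). Gain or loss of signal was fitted relative to DMSO.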

CYP2E1 (gene 1571) = experiment: LTEA_HepaRG_CYP2E1: Life Technologies and Expression Analysis (LTEA) Assay for CYP2E1 using HepaRG (AID 2283485)
Method in brief: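 HepaRG cells, plated 48 h, then exposed 48 h in serum-free induction medium to eight half-log concentrations from 100 uM in 0.5% DMSO, duplicate. CYP2E1 mRNA by qRT-PCR, normalized to ACTB/GAPDH/POLR2A; bidirectional fit versus DMSO.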

CYP4A11 (gene 1579) = experiment: LTEA_HepaRG_CYP4A11: Life Technologies and Expression Analysis (LTEA) Assay for CYP4A11 using HepaRG (AID 2283486)
Method in brief: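 HepaRG, 48 h chem exposure, 8 conc (100 uM top, half-log), 0.5% DMSO vehicle; qRT-PCR readout, housekeeping-gene normalized; bidirectional curve fit vs DMSO baseline.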

[6] = read-out: DNA damage-inducible transcript 3 (DDIT3), DDIT3 (gene 1649); experiment: LTEA_HepaRG_DDIT3: Life Technologies and Expression Analysis (LTEA) Assay for DNA damage-inducible transcript 3 (DDIT3) using HepaRG (AID 2283488)
Method in brief: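 HepaRG cells, 48 h after plating, exposed 48 h in serum-free induction medium to 8 half-log concentrations up to 100 uM in 0.5% DMSO, in duplicate. DDIT3 mRNA measured by TaqMan qRT-PCR, normalized to ACTB, GAPDH and POLR2A. Fitted bidirectionally against DMSO.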

[7] = read-out: Pro-epidermal growth factor (Homo sapiens) (UniProt P01133); experiment: LTEA_HepaRG_EGF: Life Technologies and Expression Analysis (LTEA) Assay for Epidermal growth factor (EGF) using HepaRG (AID 2283489)
Method in brief: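 HepaRG, 48 h dosing, 100 uM top, half-log x8, 0.5% DMSO. Readout: TaqMan qRT-PCR (Fluidigm array), housekeeping-normalized. Gain or loss of signal fit vs DMSO.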

[8] = read-out: Early growth response protein 1 (EGR1) transcription factor, EGR1 (gene 1958); experiment: LTEA_HepaRG_EGR1: Life Technologies and Expression Analysis (LTEA) Assay for Early growth response protein 1 (EGR1) transcription factor using HepaRG (AID 2283490)
Method in brief: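 Differentiated human HepaRG cells in serum-free induction medium were exposed in duplicate for 48 h to eight concentrations (top 100 uM, half-log steps) in 0.5% DMSO. EGR1 mRNA was quantified by qRT-PCR, normalized to ACTB, GAPDH and POLR2A, and fitted bidirectionally versus DMSO.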

[9] = read-out: Ezrin (EZR), EZR (gene 7430); experiment: LTEA_HepaRG_EZR: Life Technologies and Expression Analysis (LTEA) Assay for Ezrin (EZR) using HepaRG (AID 2283491)
Method in brief: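 Differentiated human HepaRG cells, 48 h after plating, were exposed in serum-free induction medium for 48 hours to eight half-log concentrations up to 100 uM in 0.5% DMSO. EZR mRNA was measured by TaqMan qRT-PCR, normalized to ACTB, GAPDH and POLR2A, and fitted bidirectionally against DMSO.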

[10] = read-out: Cytochrome P450 3A7 (Homo sapiens) (UniProt P24462); experiment: LTEA_HepaRG_CYP3A7: Life Technologies and Expression Analysis (LTEA) Assay for CYP3A7 using HepaRG (AID 2283492)
Method in brief: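 Human HepaRG liver cells, 48 h post-plating, switched to serum-free induction medium and exposed in duplicate for 48 h. Dosing: 100 uM top, half-log dilutions, 8 points, 0.5% DMSO vehicle. Read-out: CYP3A7 mRNA, gain or loss fitted against DMSO baseline.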

[11] = read-out: Fatty Acid-Binding Protein 1 (FABP1), FABP1 (gene 2168); experiment: LTEA_HepaRG_FABP1: Life Technologies and Expression Analysis (LTEA) Assay for Fatty Acid-Binding Protein 1 (FABP1) using HepaRG (AID 2283494)
Method in brief: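 Differentiated human HepaRG cells were exposed in duplicate for 48 h in serum-free induction medium to 8-point half-log concentration series topping at 100 uM in 0.5% DMSO. FABP1 mRNA measured by TaqMan qRT-PCR, normalized to ACTB/GAPDH/POLR2A; bidirectional fit versus DMSO.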

[12] = read-out: Cytochrome P450 3A4 (Homo sapiens) (UniProt P08684); experiment: LTEA_HepaRG_CYP3A4: Life Technologies and Expression Analysis (LTEA) Assay for CYP3A4 using HepaRG (AID 2283487)
Method in brief: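 Differentiated HepaRG cells in serum-free induction medium exposed in duplicate for 48 h to 8 half-log concentrations up to 100 uM in 0.5% DMSO. CYP3A4 mRNA measured by qRT-PCR normalized to ACTB, GAPDH and POLR2A; bidirectional fit versus DMSO.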

CYP3A5 (gene 1577) = experiment: LTEA_HepaRG_CYP3A5: Life Technologies and Expression Analysis (LTEA) Assay for CYP3A5 using HepaRG (AID 2283493)
Method in brief: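 HepaRG cells, plated 48 h then in serum-free induction medium, dosed in duplicate for 48 h with eight half-log concentrations up to 100 uM in 0.5% DMSO. Gene mRNA by Fluidigm TaqMan qRT-PCR, normalized to ACTB, GAPDH, POLR2A.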

CYP2C8 (gene 1558) = experiment: LTEA_HepaRG_CYP2C8: Life Technologies and Expression Analysis (LTEA) Assay for CYP2C8 using HepaRG (AID 2283483)
Method in brief: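 Differentiated human HepaRG cells were exposed for 48 h in serum-free induction medium to eight half-log concentrations up to 100 uM in 0.5% DMSO, in duplicate. CYP2C8 mRNA was measured by TaqMan qRT-PCR, normalized to ACTB, GAPDH and POLR2A, and fitted bidirectionally against DMSO.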

[13] = read-out: Cytochrome P450 4A22 (Homo sapiens) (UniProt Q5TCH4); experiment: LTEA_HepaRG_CYP4A22: Life Technologies and Expression Analysis (LTEA) Assay for Cytochrome P450 4A22 (CYP4A22) using HepaRG (AID 2283495)
Method in brief: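 Readout is CYP4A22 transcript induction or loss, quantified by qRT-PCR and normalized to ACTB, GAPDH and POLR2A. Human HepaRG cells receive test chemicals for 48 h at eight half-log concentrations from 100 uM in 0.5% DMSO.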

[14] = read-out: cysteine-aspartic acid protease (CASP8), CASP8 (gene 841); experiment: LTEA_HepaRG_CASP8: Life Technologies and Expression Analysis (LTEA) Assay for cysteine-aspartic acid protease (CASP8) using HepaRG (AID 2283480)
Method in brief: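 Differentiated human HepaRG cells, plated 48 h then switched to serum-free induction medium, were exposed in duplicate for 48 h to 8 half-log concentrations up to 100 uM in 0.5% DMSO. CASP8 mRNA was quantified by qRT-PCR, normalized to ACTB/GAPDH/POLR2A.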

CYP2C9 (gene 1559) = experiment: LTEA_HepaRG_CYP2C9: Life Technologies and Expression Analysis (LTEA) Assay for CYP2C9 using HepaRG (AID 2283484)
Method in brief: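 Differentiated human HepaRG cells were exposed 48 h in serum-free induction medium to eight half-log concentrations up to 100 uM in 0.5% DMSO. CYP2C9 mRNA was measured by qRT-PCR, normalized to ACTB, GAPDH and POLR2A, and fitted bidirectionally against DMSO.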

Measured: AC50

Sequence of Cytochrome P450 3A7 (Homo sapiens) (P24462 whole entry, looked up): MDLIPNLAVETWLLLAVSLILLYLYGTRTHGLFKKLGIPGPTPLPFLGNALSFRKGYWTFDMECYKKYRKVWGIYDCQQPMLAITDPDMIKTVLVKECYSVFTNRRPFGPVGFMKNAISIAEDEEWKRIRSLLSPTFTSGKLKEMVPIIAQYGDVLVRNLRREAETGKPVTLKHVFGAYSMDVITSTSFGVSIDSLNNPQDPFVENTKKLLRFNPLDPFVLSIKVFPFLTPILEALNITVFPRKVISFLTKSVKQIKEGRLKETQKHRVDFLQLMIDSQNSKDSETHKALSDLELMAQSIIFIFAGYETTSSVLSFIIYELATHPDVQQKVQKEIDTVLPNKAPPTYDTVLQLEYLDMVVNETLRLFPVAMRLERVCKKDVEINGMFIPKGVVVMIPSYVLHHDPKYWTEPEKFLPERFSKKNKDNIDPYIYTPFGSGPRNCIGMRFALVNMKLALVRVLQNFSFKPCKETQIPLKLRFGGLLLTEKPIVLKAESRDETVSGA
Sequence of Cytochrome P450 2C19 (Homo sapiens) (P33261 whole entry, looked up): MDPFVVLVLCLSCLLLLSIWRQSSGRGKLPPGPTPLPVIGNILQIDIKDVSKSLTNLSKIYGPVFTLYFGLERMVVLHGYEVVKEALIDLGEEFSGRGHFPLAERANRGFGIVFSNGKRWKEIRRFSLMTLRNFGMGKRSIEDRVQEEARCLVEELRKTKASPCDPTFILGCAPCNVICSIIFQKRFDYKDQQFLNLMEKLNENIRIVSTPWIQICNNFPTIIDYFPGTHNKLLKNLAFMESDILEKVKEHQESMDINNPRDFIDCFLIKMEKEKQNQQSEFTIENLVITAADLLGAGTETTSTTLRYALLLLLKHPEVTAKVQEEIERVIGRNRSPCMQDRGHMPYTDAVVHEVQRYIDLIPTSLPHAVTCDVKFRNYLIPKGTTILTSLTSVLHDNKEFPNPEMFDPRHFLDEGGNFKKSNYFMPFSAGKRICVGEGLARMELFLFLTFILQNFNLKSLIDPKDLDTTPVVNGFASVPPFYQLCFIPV
Sequence of Cytochrome P450 3A4 (Homo sapiens) (P08684 whole entry, looked up): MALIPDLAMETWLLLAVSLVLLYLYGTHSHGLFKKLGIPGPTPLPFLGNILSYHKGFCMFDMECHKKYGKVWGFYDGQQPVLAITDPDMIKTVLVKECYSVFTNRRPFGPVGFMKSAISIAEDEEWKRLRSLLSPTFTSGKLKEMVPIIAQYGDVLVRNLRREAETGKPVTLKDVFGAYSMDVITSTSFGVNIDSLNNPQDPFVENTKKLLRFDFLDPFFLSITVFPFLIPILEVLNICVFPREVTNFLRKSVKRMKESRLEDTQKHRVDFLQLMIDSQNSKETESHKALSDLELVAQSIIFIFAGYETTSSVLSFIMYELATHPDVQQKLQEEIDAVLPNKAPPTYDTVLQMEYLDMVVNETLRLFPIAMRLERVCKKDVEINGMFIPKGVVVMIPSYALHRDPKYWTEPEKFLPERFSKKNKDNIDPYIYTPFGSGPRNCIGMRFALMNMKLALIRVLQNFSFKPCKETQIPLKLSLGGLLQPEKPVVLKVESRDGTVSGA
Sequence of Caspase-3 (Homo sapiens) (P42574 whole entry, looked up): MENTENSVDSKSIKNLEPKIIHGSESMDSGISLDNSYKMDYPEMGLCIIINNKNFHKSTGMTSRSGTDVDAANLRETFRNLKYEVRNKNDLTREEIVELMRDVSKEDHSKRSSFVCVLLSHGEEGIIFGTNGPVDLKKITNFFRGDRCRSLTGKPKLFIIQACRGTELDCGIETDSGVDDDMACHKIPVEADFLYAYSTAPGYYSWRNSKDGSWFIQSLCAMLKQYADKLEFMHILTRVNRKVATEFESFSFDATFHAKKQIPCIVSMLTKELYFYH

CCOP(=S)(OCC)Oc1cc(C)nc(C(C)C)n1
active: [3] 29.3 µM | [4] 2.5 µM | [5] 16.1 µM | CYP2E1 (gene 1571) 9.92 µM
not listed: [12] | CYP3A5 (gene 1577) | CYP2C8 (gene 1558) | [13] | [14] | CYP2C9 (gene 1559)
inactive: all other assays above

CN1COCN(Cc2cnc(Cl)s2)C1=N[N+](=O)[O-]
active: [4] 50 µM | [12] 38.8 µM
not listed: CYP2C8 (gene 1558) | [13] | [14] | CYP2C9 (gene 1559)
inactive: all other assays above

CCCSP(=O)(OCC)Oc1ccc(Br)cc1Cl (stereo not drawn)
active: [4] 13.4 µM | CYP2E1 (gene 1571) 40.4 µM
not listed: [6] | [14] | CYP2C9 (gene 1559)
inactive: all other assays above

CN(C)NC(=O)CCC(=O)O
not listed: CYP3A5 (gene 1577) | CYP2C8 (gene 1558) | [13] | [14] | CYP2C9 (gene 1559)
inactive: all other assays above

CCC(CC)Nc1c([N+](=O)[O-])cc(C)c(C)c1[N+](=O)[O-]
active: [4] 13.1 µM | [5] 6.35 µM | CYP2E1 (gene 1571) 64.7 µM | [12] 25.4 µM | [7] 50 µM | [10] 16.7 µM | [11] 50 µM
not listed: CYP3A5 (gene 1577) | CYP2C8 (gene 1558) | [13] | [14] | CYP2C9 (gene 1559)
inactive: all other assays above

COP(=O)(OC)C(O)C(Cl)(Cl)Cl (stereo not drawn)
active: [1] 0.155 µM
inactive: Caspase-3 (Homo sapiens) | [14] | [6] | [7] | [8] | [9] | [11]

CCOP(=S)(OCC)SCCSCC
active: [4] 7.58 µM | [5] 22.2 µM | [12] 22.2 µM
not listed: CYP2C8 (gene 1558) | [14] | CYP2C9 (gene 1559)
inactive: all other assays above

CC1=NNC(=O)N(/N=C/c2cccnc2)C1
active: [3] 6.84 µM
not listed: [6] | CYP3A5 (gene 1577) | CYP2C8 (gene 1558) | [14]
inactive: all other assays above

Reference: PubChem BioAssay (EPA / NIEHS)
